Mtb BioA inh = BioA (M. tuberculosis) enzyme inhibition; 360,000 compounds, 0.096% hits; purified M. tuberculosis BioA enzyme, plate reader; inhibition, % at 9.99 µM; in the data active = inhibition above about 40%
Mtb hypoxia rep = reduces hypoxia-regulated biosensor signal in M. tuberculosis; M. tuberculosis hypoxia-regulated fluorescent reporter, fluorescence; fluorescence inhibition, % (no concentration beside the values); 300,000 compounds, 0.1% hits; AID 1159583; in the data active = fluorescence inhibition mostly above about 23%, no sharp cut-off; inactive = mostly below about 17%
FadD28 FP inh = M. tuberculosis FadD28 bisubstrate binding inhibition. inhibition, % at 12.5 µM. FadD28 bisubstrate probe binding, fluorescence polarization. 360,000 compounds, 0.22% hits; in the data active = inhibition above about 8.5%, passing the limit was not always enough
DUSP3 inh = blocks human VHR1 dual specificity phosphatase; P51452; recombinant VHR phosphatase, pNPP absorbance; inhibition, % at 13.3 µM; 290,000 compounds, 0.52% hits; in the data active = inhibition above about 50%
Target sequence (P51452 whole entry, looked up): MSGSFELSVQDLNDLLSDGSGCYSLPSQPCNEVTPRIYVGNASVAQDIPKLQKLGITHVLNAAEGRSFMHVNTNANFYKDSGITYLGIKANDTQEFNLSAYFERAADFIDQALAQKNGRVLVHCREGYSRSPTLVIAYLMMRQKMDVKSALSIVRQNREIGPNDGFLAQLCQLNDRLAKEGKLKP
SARS 3CLpro inh = SARS-CoV 3CLpro protease inhibition. recombinant SARS-CoV 3CLpro, quenched FRET peptide cleavage. 290,000 compounds, 0.14% hits. inhibition, % at 6 µM; in the data active = inhibition above about 12%
Numbers stand for hits; . = inactive; / = no result shown; ! = not confirmed by another sample. Compounds with a hit are over-represented: about 0.7% of the library has one in this group of screens.

SMILES	Mtb BioA inh	Mtb hypoxia rep	FadD28 FP inh	DUSP3 inh	SARS 3CLpro inh
CCN1CCN(CCCNC(=O)c2cc3cc4ccc(OC)cc4nc3o2)CC1	.	/	.	55.0	.
Cc1nc(CN2CCC(c3ccccc3)CC2)cc(=O)[nH]1	/	.	.	53	.
CSC(=NCc1ccc(F)cc1)NS(=O)(=O)c1cccs1	/	.	.	.	.
Cc1cnc(C(=O)OCc2ccc(Br)cc2F)cn1	.	.	.	57.6	.
O=C(c1ccco1)N(Cc1cccc([N+](=O)[O-])c1)c1ccc(Br)cc1	/	.	.	.	.
CCc1ccc(CNC(=O)Cc2ccc(NC(=O)C3=C(C)OCCS3)cc2)cc1	.	/	.	51	.
O=C(Nc1ccc(N2CCOCC2)cc1)c1ccc2nc(-c3ccco3)c(-c3ccco3)nc2c1	.	.	.	.	.
O=[N+]([O-])c1cccc(/C=N/N=C\c2ccccc2)c1	.	/	.	59.7	.
O=C(Nc1ccc(Br)cn1)c1ccc(COc2c(F)c(F)cc(F)c2F)o1	.	.	/	/	/
C=CCNC(=O)c1ccc(CSc2nc3ccccc3s2)cc1	.	.	.	.	.
CC1=NN(c2ccccc2)C(=O)/C1=C/c1c(O)n(-c2ccc(F)cc2)[nH]c1=O	.	.	19	.	.
CCC(C)C(CNC(CNC)C(C)C)NCC(C)c1ccc(CC(C)C)cc1 (centres undefined)	/	.	/	/	/
O=C(CNS(=O)(=O)c1ccc([N+](=O)[O-])cc1)N/N=C/c1ccc(O)cc1O	.	/	21.9	.	.
CCCCN(C(=O)CSc1nnc(-c2ccccc2)o1)c1c(N)n(CCC)c(=O)[nH]c1=O	.	29.5	.	/	/
CCOC(=O)C(CC)n1cnc2c(nnn2-c2cccc(OC)c2)c1=O (centres undefined)	.	.	.	53	.
COc1cc(C2CC=C(C(=O)O)C(c3cccc(Cl)c3)N2S(=O)(=O)c2ccc(C)cc2)cc(OC)c1OC (centres undefined)	/	.	/	/	/
O=C(Nc1ccccc1)C1=CC(C2CC2)CC(OCc2ccc(CO)cc2)O1 (centres undefined)	/	.	/	/	/
COc1ccc(CCNC(=O)c2ccc(Cl)cc2)cc1	.	37	.	.	.
Cc1cc(/C=C2\C(=O)NC(=O)N(Cc3ccccc3)C2=O)c(C)n1-c1ccc(Cl)c(C(=O)O)c1	/	.	16.0	.	.
COc1ccc(OC)c(CNC(=O)C2CCN(S(=O)(=O)N3CCCCC3)CC2)c1	.	.	.	51.2	.
COc1ccc(C(C(=O)NCCC(C)C)N(CCO)C(=O)c2snc(C(N)=O)c2N)cc1 (centres undefined)	.	.	.	53.3	.
CCc1nc(N2CCN(C(=O)c3ccco3)CC2)c2oc3ccccc3c2n1	/	.	.	52	.
O=C1C2ON(c3ccccc3)C(c3ccncc3)C2C(=O)N1c1ccc(Br)cc1 (centres undefined)	.	.	.	.	.
COc1cccc(NC(=O)COC(=O)c2ccc(F)cc2F)c1	.	.	.	.	.
CCCCn1c(N)c(N(CCOC)C(=O)c2oc3ccc(Br)cc3c2C)c(=O)[nH]c1=O	.	25.8	.	/	/
SMILES	Mtb BioA inh	Mtb hypoxia rep	FadD28 FP inh	DUSP3 inh	SARS 3CLpro inh
O=C(Nc1ccccc1OC(F)F)c1ccc(F)cc1	.	.	.	.	.
O=c1/c(=C/c2ccc(O)c([N+](=O)[O-])c2)sc2nc3ccccc3n12	/	/	.	75	.
COCCNC(=O)c1noc2c1CCc1cc(OC)ccc1-2	.	.	.	.	.
Cn1c(-c2ccccc2)cc2c3no[n+]([O-])c3ccc21	/	47	.	.	.
Cc1ccc2nc(-c3cccnc3)cc(C(=O)Nc3ccc(F)cc3C)c2c1	/	.	.	53	.
Cc1ccc(C(=O)Nc2ncc3c(n2)CC(c2ccco2)CC3=O)cc1 (centres undefined)	/	.	.	.	.
Cc1ccc(S(=O)(=O)Nc2ccc(O)c3ccccc23)c(C)c1	.	.	54.6	.	.
O=[N+]([O-])c1ccc(N=Nc2ccc(O)cc2O)cc1	.	/	.	.	.
Cc1cccc(NC(=O)CN2C(=O)S/C(=C\c3ccccn3)C2=O)c1	/	.	.	.	.
CCOC(=O)CC1C(=O)NCCN1C(=O)c1ccc(Cl)cc1 (centres undefined)	.	.	.	.	.
O=C(O)c1cc(NC(=NS(=O)(=O)c2ccc(F)cc2)c2ccccc2)ccc1O	/	.	/	/	/
